From PubChem
The list is not random: actives were taken first. Their share in the collection is about 4.8%.
tim10-1 inh = tim10-1 yeast growth inhibition. S. cerevisiae tim10-1 ts strain growth, BacTiter-Glo, 24 h. inhibition, % at 20 µM. 330,000 compounds, 2.2% hits. AID 463190;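 active = inhibition of at least 40%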;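 note: mutant grown at 25 °C; 0% = DMSO wells with yeast and 100% = wells holding no yeast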
PfHsp90 set2 = reduces growth (ATP signal) of yeast expressing P. falciparum Hsp90; AID 504621; S. cerevisiae expressing PfHsp90, BacTiter-Glo ATP, 48 h; yeast lacking PDR1 and PDR3 efflux regulators; 310,000 compounds, 0.32% hits; inhibition, % at 9.4 µM;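 active = every replicate shows inhibition above about 80%, whatever the replicate mean, limit read from the data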;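 note: 0% = DMSO neutral controls and 100% = 20 µM radicicol positive controls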
NALP1 yeast inh = NALP1 inhibition | S. cerevisiae NALP1/ASC/caspase-1 growth, X-gal OD620, 72 h | AID 2071 | inhibition, % at 10 µM | 280,000 compounds, 0.61% hits; in the data active = inhibition mostly above about 24%, no sharp cut-off; inactive = mostly below about 32%
tim23-1 inh = tim23-1 yeast growth inhibition | 330,000 compounds, 1.3% hits | inhibition, % at 20 µM | AID 463212 | S. cerevisiae tim23-1 growth, BacTiter-Glo luminescence, 24 h;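 active = growth inhibition of the mutant yeast at or above 50%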;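 note: temperature-sensitive mutant grown at 25 °C; plate controls were DMSO-treated mutant yeast for no effect and medium wells lacking yeast for full effect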
TIM10 inh = growth inhibitors of TIM10 yeast strain; S. cerevisiae TIM10 strain growth, BacTiter-Glo luminescence, 24 h; inhibition, % at 10 µM; 330,000 compounds, 1.4% hits; AID 463195;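 active = inhibition of 40% or more at the single tested concentration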;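 note: wild-type TIM10 isogenic control strain grown at permissive 25 °C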
SKKanGAS inh = blocks kanamycin growth of S. pyogenes SKKanGAS strain; BacTiter-Glo, 6 h; inhibition, % at 7.5 µM; 300,000 compounds, 1.3% hits;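 active = mean replicate score, as percent of positive control median, at least 50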;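 note: strain carries kanamycin resistance gene driven by streptokinase promoter and grows in 40 µg/ml kanamycin; loss of luminescence reflects streptokinase promoter inhibition or plain growth inhibition; 0% = median of DMSO wells and 100% = positive control at its reference dose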
tim10 confirm = confirmation of TIM10 yeast growth inhibitors; shares compounds with TIM10 inh; inhibition, % at 10 µM; 4,600 compounds, 63% hits; S. cerevisiae tim10 strain growth, BacTiter-Glo luminescence, 24 h;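 active = inhibition of yeast growth at or above a set limit in either of two replicates at 10 µM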;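 note: this counterscreen used the strain with wild-type TIM10; 0% = yeast with DMSO and 100% = medium wells lacking yeast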
Numbers without * were called inactive; u = inconclusive; x = no result shown.

SMILES	tim10-1 inh	PfHsp90 set2	NALP1 yeast inh	tim23-1 inh	TIM10 inh	SKKanGAS inh	tim10 confirm
CSc1ccccc1NC(=S)NC1CCCCC1	29	-10	3	25	-35	2	x
CCOc1ccc(-n2cnc3scc(-c4ccc(OC)c(OC)c4)c3c2=O)cc1	36	x	8	27	41*	5	16
O=C(c1ccccc1)[C@H]1[C@H](c2ccccc2)[C@@]2(N=C(c3ccccc3)OC2=O)C2c3ccccc3C=NN21 (stereo partly specified)	34	x	16	22	42*	5	25
Cc1ccc(NC(=O)CSc2nnc(NC(=O)C(C)C)s2)c(C)c1	-1	-6	3	5	7	-2	x
CCOC(=O)C1=C(C)N(c2ccc(C)c(C)c2)C(=O)/C1=C\c1ccco1	27	-16	3	32	24	-4	x
CC(=O)Cc1nsc(NC(=O)c2cccc(F)c2)n1	27	x	0	27	50*	2	-4
COc1ccc(NC(=O)c2cn3c(nc4ccccc43)c(C#N)c2C)cc1	-4	7	x	-4	-2	11	x
CC(=O)Nc1ccc(NC(=O)c2ccc([N+](=O)[O-])cc2Cl)cc1	-3	-20	22	-1	8	1	x
CCC(C)(C(=O)NC1CCCC1)N(Cc1cccs1)C(=O)Cc1cccs1 (stereo unspecified)	23	6	3	21	45*	14	16
Cc1ccc(C(=O)/C=C/Nc2ccccn2)cc1	3	3	x	30	43*	12	30
CC(C)c1ccccc1OCCNC(=S)NC(=O)c1cccnc1	37	x	-2	49	45*	-1	44*
Cc1cccc(COCC(Cc2ccccc2)N2CCN(C(=O)c3ccc(Cl)c(Cl)c3)CCC2=O)c1 (stereo unspecified)	23	-13	27	25	16	24	x
c1ccc2c(N3CCOCC3)c3c(nc2c1)CCC3	6	4	22	16	6	-2	x
Nc1cc(-c2ccccc2)nn1S(=O)(=O)c1ccc(Br)cc1	24	-8	6	36	2	9	x
COc1ccccc1NS(=O)(=O)c1ccc(C)c(NC(=O)c2c(C)noc2C)c1	0	-5	x	7	-4	x	x
Fc1ccc(CNc2nc(-c3ccccc3)nc3ccccc23)cc1	-3	-25	-6	21	17	3	x
N/C(Cc1ccc(Cl)cc1)=N\OC(=O)c1cccc2ccccc12	10	128*	-6	36	75*	1	76*
CC1(C)C=Cc2c(ccc(-c3coc4cc(O)ccc4c3=O)c2O)O1	-4	x	x	14	3	-4	x
COc1cnc(-c2ccccn2)nc1N(C)C	-18	18	-1	-4	-12	-5	x
CCOC(=O)N1CCC(N2Cc3cccc(C(=O)Nc4ccc(F)cc4)c3C2=O)CC1	37	19	17	30	42*	u	30
c1ccc2[nH]c(CSc3nc4ccccc4s3)nc2c1	33	-6	6	23	68*	17	59*
O=C(N/N=C/c1ccc(Br)o1)c1ccc2c(c1)OCCO2	5	21	26	37	56*	-2	63*
O=C(c1cc(N2C(=O)C3C4CCC(C4)C3C2=O)ccc1Cl)N1CCN(c2ccc(F)cc2)CC1 (stereo unspecified)	19	-5	17	22	27	3	x
CCC(C)n1c(SCC(=O)Nc2cc(C(C)(C)C)nn2-c2ccccc2)nc2ccccc2c1=O (stereo unspecified)	30	12	42	41	41*	-5	25
Cc1ccc(-n2nnc3c(=O)oc4ccccc4c32)cc1	12	-13	-5	47	77*	-1	91*
COc1ccc(-c2nc(C#N)c(NCCc3ccccc3)o2)cc1OC	24	14	3	48	46*	4	41*
Cc1cccc(NC(=O)c2ccc3ccccc3n2)c1C	38	-6	31	39	45*	4	32*
COC(=O)CSc1nc(-c2ccccc2)c2c(c1C#N)CCCC2	30	-25	14	23	41*	7	27
Cc1cccc(NC(=S)N/N=C/c2cccn2Cc2ccc(F)cc2)c1	35	10	22	19	53*	11	49*
